Data published in the supplement of paper PMC10849652.
About 7,900 targets were measured; listed, in parts, are those with a hit and a random draw of the rest. About 0.6% of all pairs of compound and target were hits.

Compound: c1cn2cc(-c3ccc4cn[nH]c4c3)nc(Nc3ccc(N4CCOCC4)cc3)c2n1 [entospletinib]
Assay: log2 fold change, soluble protein after heating vs DMSO (PISA); higher = thermal stabilisation; K562 cells, 10 uM, 30 min; active = over 0.2 and 3.5 SD of the protein, either way, in both replicates (recomputed)
In short: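 K562 cells at 2×10^6 cells/mL were treated with 10 μM compound for 30 min. Aliquots were heated for 3 min across 48°C-58°C, pooled, and extracted in PBS with 0.5% NP-40 at 4°C; soluble protein was the supernatant after 21,000xg for 90 min. Soluble protein was quantified by TMTpro 16plex LC-MS/MS with channel sums equalised, and reported as log2 fold change in thermal stability against DMSO controls, with values from duplicates.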

Chain of UniProt P49643 (P49643 whole entry, looked up): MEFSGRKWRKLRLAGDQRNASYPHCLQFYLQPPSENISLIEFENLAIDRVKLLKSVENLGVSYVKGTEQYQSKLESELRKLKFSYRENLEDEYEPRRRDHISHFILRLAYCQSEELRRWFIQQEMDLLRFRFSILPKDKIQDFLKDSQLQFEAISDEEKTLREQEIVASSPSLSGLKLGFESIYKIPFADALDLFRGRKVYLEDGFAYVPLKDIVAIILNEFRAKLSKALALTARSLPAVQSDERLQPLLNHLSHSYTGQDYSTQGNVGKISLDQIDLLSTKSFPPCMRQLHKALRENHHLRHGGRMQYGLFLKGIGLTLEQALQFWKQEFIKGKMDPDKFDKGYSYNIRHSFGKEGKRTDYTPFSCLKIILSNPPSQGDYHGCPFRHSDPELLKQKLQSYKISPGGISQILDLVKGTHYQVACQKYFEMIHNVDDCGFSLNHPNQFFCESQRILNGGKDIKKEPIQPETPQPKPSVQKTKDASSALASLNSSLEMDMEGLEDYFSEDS
Chain of UniProt Q8N165 (Q8N165 whole entry, looked up): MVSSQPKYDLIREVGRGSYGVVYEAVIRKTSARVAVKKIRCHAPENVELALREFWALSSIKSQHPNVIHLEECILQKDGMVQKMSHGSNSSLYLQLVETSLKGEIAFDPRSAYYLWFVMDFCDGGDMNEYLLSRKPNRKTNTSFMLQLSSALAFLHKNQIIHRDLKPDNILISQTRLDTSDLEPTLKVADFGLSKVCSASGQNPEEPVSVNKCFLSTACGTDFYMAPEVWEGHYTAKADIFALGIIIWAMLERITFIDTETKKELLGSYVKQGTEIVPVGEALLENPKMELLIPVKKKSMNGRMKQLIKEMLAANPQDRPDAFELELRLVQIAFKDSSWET
Chain of UniProt P28340 (P28340 whole entry, looked up): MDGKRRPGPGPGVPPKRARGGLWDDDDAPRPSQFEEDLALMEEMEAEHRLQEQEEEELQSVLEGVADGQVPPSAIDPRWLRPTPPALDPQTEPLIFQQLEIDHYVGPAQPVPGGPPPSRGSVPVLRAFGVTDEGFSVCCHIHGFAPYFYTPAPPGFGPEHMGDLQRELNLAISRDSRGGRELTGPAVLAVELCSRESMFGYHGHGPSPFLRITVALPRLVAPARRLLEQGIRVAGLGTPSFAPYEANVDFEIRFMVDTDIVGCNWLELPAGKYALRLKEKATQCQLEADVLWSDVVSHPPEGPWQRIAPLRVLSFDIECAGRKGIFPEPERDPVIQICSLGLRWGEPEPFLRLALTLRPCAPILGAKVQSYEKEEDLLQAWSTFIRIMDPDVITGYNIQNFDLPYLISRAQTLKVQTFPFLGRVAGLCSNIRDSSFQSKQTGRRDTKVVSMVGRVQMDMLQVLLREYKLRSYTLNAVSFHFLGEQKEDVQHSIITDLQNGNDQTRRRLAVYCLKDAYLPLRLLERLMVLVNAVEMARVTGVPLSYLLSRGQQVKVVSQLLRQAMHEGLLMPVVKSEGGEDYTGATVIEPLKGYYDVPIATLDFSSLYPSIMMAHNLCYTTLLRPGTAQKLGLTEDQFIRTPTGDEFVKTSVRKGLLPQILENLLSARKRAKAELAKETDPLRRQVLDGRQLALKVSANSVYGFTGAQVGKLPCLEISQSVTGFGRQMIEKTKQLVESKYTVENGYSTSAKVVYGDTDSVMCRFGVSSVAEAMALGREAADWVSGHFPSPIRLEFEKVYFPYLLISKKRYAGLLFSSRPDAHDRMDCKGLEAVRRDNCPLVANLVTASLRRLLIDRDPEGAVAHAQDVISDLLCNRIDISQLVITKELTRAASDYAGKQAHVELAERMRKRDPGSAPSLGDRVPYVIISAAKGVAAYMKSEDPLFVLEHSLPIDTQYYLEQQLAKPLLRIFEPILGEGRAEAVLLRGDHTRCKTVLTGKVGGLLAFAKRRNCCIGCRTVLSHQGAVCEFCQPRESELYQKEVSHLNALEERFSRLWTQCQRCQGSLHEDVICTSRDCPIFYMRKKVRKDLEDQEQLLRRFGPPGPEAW
Chain of UniProt Q92968 (Q92968 whole entry, looked up): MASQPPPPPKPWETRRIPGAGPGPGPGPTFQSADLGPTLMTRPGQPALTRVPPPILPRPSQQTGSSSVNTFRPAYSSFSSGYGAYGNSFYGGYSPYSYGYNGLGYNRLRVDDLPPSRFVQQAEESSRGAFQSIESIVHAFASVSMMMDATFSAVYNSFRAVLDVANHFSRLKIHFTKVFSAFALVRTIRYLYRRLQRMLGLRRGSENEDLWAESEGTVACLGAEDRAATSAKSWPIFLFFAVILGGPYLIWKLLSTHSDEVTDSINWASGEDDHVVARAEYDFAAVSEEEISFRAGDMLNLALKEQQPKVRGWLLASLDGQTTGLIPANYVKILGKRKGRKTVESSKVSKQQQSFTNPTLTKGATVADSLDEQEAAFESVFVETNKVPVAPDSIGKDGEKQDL
Chain of UniProt Q15257 (Q15257 whole entry, looked up): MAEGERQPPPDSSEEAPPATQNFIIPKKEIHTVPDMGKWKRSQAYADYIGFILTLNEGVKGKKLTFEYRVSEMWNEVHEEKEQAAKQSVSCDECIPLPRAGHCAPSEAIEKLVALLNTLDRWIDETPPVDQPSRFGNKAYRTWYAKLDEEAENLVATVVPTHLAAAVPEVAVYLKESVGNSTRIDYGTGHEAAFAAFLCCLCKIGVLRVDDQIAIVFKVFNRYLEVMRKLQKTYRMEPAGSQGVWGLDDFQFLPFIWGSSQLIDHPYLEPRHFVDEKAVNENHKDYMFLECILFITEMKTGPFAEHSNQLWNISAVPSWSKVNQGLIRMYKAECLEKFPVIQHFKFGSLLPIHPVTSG
Chain of UniProt O75340 (O75340 whole entry, looked up): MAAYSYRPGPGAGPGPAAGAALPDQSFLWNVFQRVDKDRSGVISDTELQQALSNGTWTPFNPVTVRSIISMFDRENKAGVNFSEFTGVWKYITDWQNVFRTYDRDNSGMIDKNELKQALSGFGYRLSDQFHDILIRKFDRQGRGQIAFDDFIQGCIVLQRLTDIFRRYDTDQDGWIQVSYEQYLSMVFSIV
Chain of UniProt Q9BZL4 (Q9BZL4 whole entry, looked up): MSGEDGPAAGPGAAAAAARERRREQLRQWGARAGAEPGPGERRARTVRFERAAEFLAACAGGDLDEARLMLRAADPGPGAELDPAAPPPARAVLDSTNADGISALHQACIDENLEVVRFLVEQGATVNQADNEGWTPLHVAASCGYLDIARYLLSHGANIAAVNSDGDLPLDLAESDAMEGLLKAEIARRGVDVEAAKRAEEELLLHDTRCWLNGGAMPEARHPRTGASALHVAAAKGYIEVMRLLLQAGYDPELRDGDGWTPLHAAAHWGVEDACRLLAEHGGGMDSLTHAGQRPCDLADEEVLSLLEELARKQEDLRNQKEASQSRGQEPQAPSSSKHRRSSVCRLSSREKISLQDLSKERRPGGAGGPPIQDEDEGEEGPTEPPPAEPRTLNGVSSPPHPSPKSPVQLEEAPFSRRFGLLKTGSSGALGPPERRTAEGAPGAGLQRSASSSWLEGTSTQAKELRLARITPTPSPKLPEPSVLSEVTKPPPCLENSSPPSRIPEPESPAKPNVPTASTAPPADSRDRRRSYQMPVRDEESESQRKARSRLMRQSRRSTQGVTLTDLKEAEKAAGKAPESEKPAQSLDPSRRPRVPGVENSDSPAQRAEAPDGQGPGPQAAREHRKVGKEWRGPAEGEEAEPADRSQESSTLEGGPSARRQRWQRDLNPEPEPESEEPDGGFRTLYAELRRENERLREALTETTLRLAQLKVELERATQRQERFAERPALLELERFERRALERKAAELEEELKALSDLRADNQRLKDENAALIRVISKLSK
Chain of UniProt Q9Y3C6 (Q9Y3C6 whole entry, looked up): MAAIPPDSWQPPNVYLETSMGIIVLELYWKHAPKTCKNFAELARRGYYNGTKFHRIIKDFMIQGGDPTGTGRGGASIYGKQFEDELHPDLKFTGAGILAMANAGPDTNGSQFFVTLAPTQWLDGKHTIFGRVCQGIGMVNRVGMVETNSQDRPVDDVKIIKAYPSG
Chain of UniProt Q5JRX3 (Q5JRX3 whole entry, looked up): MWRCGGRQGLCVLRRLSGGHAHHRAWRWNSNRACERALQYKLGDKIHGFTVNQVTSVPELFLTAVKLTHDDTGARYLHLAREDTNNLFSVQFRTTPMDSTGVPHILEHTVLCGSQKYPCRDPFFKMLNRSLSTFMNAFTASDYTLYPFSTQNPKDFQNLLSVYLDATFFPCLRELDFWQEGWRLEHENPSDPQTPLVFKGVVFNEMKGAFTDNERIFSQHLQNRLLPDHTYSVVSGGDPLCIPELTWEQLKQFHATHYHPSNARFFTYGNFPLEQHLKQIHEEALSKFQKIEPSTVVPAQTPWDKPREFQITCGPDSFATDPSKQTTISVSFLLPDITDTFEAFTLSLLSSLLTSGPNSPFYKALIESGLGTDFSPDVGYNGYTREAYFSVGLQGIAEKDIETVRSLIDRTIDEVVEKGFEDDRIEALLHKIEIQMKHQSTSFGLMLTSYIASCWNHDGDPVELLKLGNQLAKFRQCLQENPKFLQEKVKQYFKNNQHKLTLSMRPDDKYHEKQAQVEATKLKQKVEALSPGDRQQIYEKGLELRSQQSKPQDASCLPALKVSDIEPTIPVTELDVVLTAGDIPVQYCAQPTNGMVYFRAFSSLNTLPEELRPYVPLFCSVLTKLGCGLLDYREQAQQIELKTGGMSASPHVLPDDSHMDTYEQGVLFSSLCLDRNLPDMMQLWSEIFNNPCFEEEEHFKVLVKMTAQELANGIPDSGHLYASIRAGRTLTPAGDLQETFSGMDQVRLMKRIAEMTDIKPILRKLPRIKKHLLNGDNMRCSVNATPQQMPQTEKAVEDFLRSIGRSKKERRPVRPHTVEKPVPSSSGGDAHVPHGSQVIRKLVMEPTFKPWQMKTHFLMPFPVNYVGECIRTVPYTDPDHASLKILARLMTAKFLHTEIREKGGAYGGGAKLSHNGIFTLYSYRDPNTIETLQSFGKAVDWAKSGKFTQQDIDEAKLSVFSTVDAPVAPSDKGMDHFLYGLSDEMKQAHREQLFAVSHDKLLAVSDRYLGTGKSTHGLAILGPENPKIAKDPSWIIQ

log2 fold change, inactive:
PCNT (UniProt O95613) 0.14
PTRH2 (UniProt Q9Y3E5) 0.019
PRKAA1 isoform 2 (UniProt Q13131) -0.015
PITRM1 isoform 2 (UniProt Q5JRX3) -0.103
PCLAF (UniProt Q15004) -0.132
POLB (UniProt P06746) -0.156
PEX13 (UniProt Q92968) 0.012
PPP1R12C (UniProt Q9BZL4) 0.038
PDIK1L (UniProt Q8N165) 0.06
PPIL1 (UniProt Q9Y3C6) 0.052
PIK3CB (UniProt P42338) 0.033
PTPA (UniProt Q15257) -0.004
POLD1 (UniProt P28340) 0.001
PDCD6 (UniProt O75340) 0.024
PRIM2 (UniProt P49643) 0
